About 940 (45%) of roughly 2,100 compounds were called active. About 48% were inconclusive and are not listed. The call rests on the fitted dose curve; in most records, active means well fitted inhibition curve with a large enough effect; inconclusive means small, poorly fitted or top-dose-only effect; inactive means no such curve, though single readings can be large or run the other way. So high a share suggests a set chosen from earlier hits. The list shows a part of the results.
Potency means the concentration at half of the fitted maximal effect.

A short description of this assay: Confirmatory qHTS for Inhibitors of ATXN expression. Further: nearly all actives have a fitted effect of over 65% in size. The note with it: ATXN2-luciferase reporter cells, luminescence, 24 h; series mostly up to 11.5 µM. The procedure, abridged: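 A titration, incubated 24 h with reporter cells expressing ATXN2-luciferase. Luminescence (SteadyGlo) gives ATXN2 expression, multiplexed GF-AFC fluorescence gives viability; normalised to DMSO and medium-only wells.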
Take `Oc1ccccc1C(Nc1nccs1)c1ccc2cccnc2c1O` (stereo not given): the Potency is 2.82 µM (active).
The value for `CC(C)C1C(=O)N(Cc2cn(CCC3OCCO3)nn2)CCS(=O)(=O)N1Cc1ccc(-c2ccc(Cl)cc2)cc1` (stereo not given) was 31.6 µM (active).
The figure for `COc1ccc(-c2oc3c(OC)c(OC)c(OC)c(O)c3c(=O)c2OC)cc1OC` is 10 µM (active).
Regarding `O=C(CCCC(=O)Nc1cccc(Br)c1)N/N=C/c1cc([N+](=O)[O-])ccc1O`, the Potency was 3.16 µM (active).
The value for `Oc1c(CN2CCCCC2)ccc2cccnc12` was 6.31 µM (active); that for `CCCC(=O)NC(c1ccc(Cl)cc1)c1ccc2cccnc2c1O` (stereo not given) was 1.58 µM (active); that for `Oc1c(C(c2ccccn2)N2CCCCC2)cc(Cl)c2cccnc12` (stereo not given) was 15.8 µM (active).
The value for `CCC1=C(CC2NCCc3ccccc32)CC2c3cc(OC)c(OC)cc3CCN2C1` (stereo not given) was 8.91 µM (active); that for `CCN(CC)c1ccc(/C=N/NC(=O)Cc2cccs2)c(O)c1` was 2.82 µM (active); that for `Cc1ccc(SCCC(=O)N/N=C/c2ccccc2O)cc1` was 3.55 µM (active).
The entry for `Cc1cccc(OCCn2cc(/C=N/NC(=O)c3ccncc3)c3ccccc32)c1` is “inactive”.
Turning to `C/C(=N\NC(=O)C(C)n1nc(C)c([N+](=O)[O-])c1C)c1ccccc1O` (stereo not given), the Potency is 3.16 µM (active).
The value for `CN(C)c1cc[n+](CC(=O)c2ccc(-c3ccccc3)cc2)cc1` was 2.24 µM (active).
On to `CSc1nc(-c2ccc(Cl)cc2)nc(N)c1C#N`, for which the Potency was 2.82 µM (active).
The figure for `CC(C)(C)c1ccc(C(=O)N2CCCCCC2=O)cc1` is 1.78 µM (active); for `NC(=Nc1nc(-c2ccccn2)cc2ccccc12)c1ccccn1` it is 0.0562 µM (active).
The figure for `O=C(N/N=C/c1c(O)n(Cc2ccccc2)c(=O)c2ccccc12)c1cccnc1` is 15.8 µM (active); for `C/C(=C\C(=O)c1ccc(Br)cc1)NNC(=O)c1ccc(O)cc1` it is 14.1 µM (active); for `CC(O)(c1ccccc1)c1nc(-c2ccncc2)cs1` (stereo not given) it is “inactive”.
In the case of `Cc1ccnc(NC(=O)C2CCN(S(=O)(=O)c3c(C)c(C)cc(C)c3C)CC2)c1`, the Potency was 2.24 µM (active).
The figure for `COc1cccc(-c2cc3nc(-c4ccccc4)cc(N4CCN(C(=O)c5ccoc5)CC4)n3n2)c1` is 2.82 µM (active); for `C[C@H]1O[C@@H](O[C@H]2[C@@H](O)C[C@H](O[C@H]3[C@@H](O)C[C@H](O[C@H]4CC[C@@]5(C)[C@H](CC[C@@H]6[C@@H]5C[C@@H](O)[C@]5(C)[C@@H](C7=CC(=O)OC7)CC[C@]65O)C4)O[C@@H]3C)O[C@@H]2C)C[C@H](O)[C@@H]1O` it is 0.282 µM (active).
The value for `N/C(=C\C(=O)c1cc(Cl)ccc1O)C(Cl)(Cl)Cl` was 3.16 µM (active); that for `O=[N+]([O-])c1ccc(O)c(/C=N\N=C2c3ccccc3-c3ccccc32)c1` was 3.98 µM (active); that for `COc1cc(-c2cnc3c(NC=O)cc(-c4cccc(C(F)(F)F)c4)cn23)cc(OC)c1OC` was 12.6 µM (active).
The figure for `O=C(CCC(=O)Nc1cc(C(F)(F)F)ccc1Cl)N/N=C\c1cc([N+](=O)[O-])ccc1O` is 3.16 µM (active); for `Clc1ccc(COC(Cn2ccnc2)c2ccc(Cl)cc2Cl)c(Cl)c1` (stereo not given) it is 2.82 µM (active); for `O=C(Nc1cccc2cccnc12)c1csc(COCCO)n1` it is “inactive”.
As to `COC(=O)c1ccccc1COc1cccn2c(N(C)Cc3cccs3)c(C)nc12`, the Potency was 28.2 µM (active).
The value for `Oc1c(CN2CCN(c3ccccc3)CC2)cc(Br)c2cccnc12` was 1.26 µM (active); that for `COc1cccc(/C=N/NC(=O)CSc2ccccc2C)c1O` was 12.6 µM (active); that for `Cc1ccccc1C(=O)N/N=C/c1ccc([N+](=O)[O-])s1` was 12.6 µM (active).
The figure for `COc1cc(Br)cc(/C=N/NC(=O)Cc2ccc(C(F)(F)F)cc2[N+](=O)[O-])c1O` is 10 µM (active).
The value for `Cc1ccc(-c2noc(CCCC(=O)NC3CCCC3)n2)cc1` was 7.94 µM (active); that for `Cc1c(C(=O)Nc2nonc2-c2ccc(F)cc2)oc2ccc(F)cc12` was 25.1 µM (active); that for `CCOC(=O)N1CCN(Cc2cc(Cl)c3cccnc3c2O)CC1` was 1.58 µM (active).
With `N#Cc1c(N)n(C2OC(CO)C(O)C2O)c2ncnc(N)c12` (stereo not given), the Potency was 0.398 µM (active).
The figure for `Cc1ccc(C)c(NC(=O)c2ccccc2NS(=O)(=O)c2cc([N+](=O)[O-])ccc2C)c1` is 2.51 µM (active); for `CCOc1ccc(/C=C/[N+](=O)[O-])c2ccccc12` it is 15.8 µM (active); for `CCCCn1c2ccc(F)cc2c2nnc(NN)nc21` it is 28.2 µM (active).
The figure for `CCCCC(=O)NC(c1ccc(N(CC)CC)cc1)c1ccc2cccnc2c1O` (stereo not given) is 0.355 µM (active); for `O=C(N/N=C/c1cc([N+](=O)[O-])ccc1O)c1cc(-c2ccccc2)nc2ccccc12` it is 3.16 µM (active).
Take `CCCCC(=O)NC(c1ccccc1OC)c1ccc2cccnc2c1O` (stereo not given): the Potency is 2 µM (active).
The figure for `CC(=O)Nc1ccc(NC2=Nc3ccccc3N3C2=Nc2c(c(C)nn2-c2ccccc2)C3c2ccccc2)cc1` (stereo not given) is 1.26 µM (active); for `Cn1ncc2c(Nc3cccc(Cl)c3)nc(Nc3cccc(Cl)c3)nc21` it is 28.2 µM (active).
The figure for `CC(C)(CC(=O)N1CCN(c2ccc(Cl)cc2)CC1)CC1=NS(=O)(=O)c2ccccc2N1` is 2.51 µM (active); for `CCn1c2ccccc2c2cc(NC(=O)COC(=O)C3CCC(=O)N3)ccc21` (stereo not given) it is 11.2 µM (active); for `Cc1ccc(O)c(CNCCNCc2cc(C)ccc2O)c1` it is 14.1 µM (active).
The value for `Cc1nc2ccccc2c(=O)n1/N=C/c1c(O)ccc2oc3c(c12)CCCC3` was 15.8 µM (active); that for `C(=N\NC(=Nc1ccccc1)c1ccccn1)/c1ccccn1` was “inactive”.
For the compound `CCOc1ccc(NS(=O)(=O)c2ccc(C(=O)NNC(=O)c3ccccc3O)cc2)cc1`, the Potency is 15.8 µM (active).
The value for `C=CCc1cccc(/C=N/NC(=O)CCC(=O)Nc2ccc(C)cc2)c1O` was 3.55 µM (active); that for `O=C(N/N=C/c1ccc([N+](=O)[O-])o1)c1ccc2c(c1)OCO2` was 14.1 µM (active); that for `O=c1cc(-c2c(F)c(F)c(F)c(F)c2F)oc2ccccc12` was 3.55 µM (active).
The value for `COc1ccc(-c2csc(NC(=O)C3CCN(c4ncnc5sc(C)c(C)c45)CC3)n2)cc1OC` was 3.98 µM (active); that for `O=C1c2cccc3c([N+](=O)[O-])ccc(c23)C(=O)N1c1ccccn1` was 3.98 µM (active).
The value for `Cc1ccc(C(=O)NC(C)CCc2ccccc2)cc1S(=O)(=O)N1CCOCC1` (stereo not given) was 15.8 µM (active); that for `Cc1cc(N2CCN(C)CC2)ccc1NC(=O)c1ccc(-c2ccc(Cl)cc2)o1` was 14.1 µM (active); that for `CCCc1nc2c(c(=O)c3ccccc3n2C)c(=O)n1C1CCCCCC1` was 14.1 µM (active).
For `CCCC(=O)NC(c1ccc(C)cc1)c1ccc2cccnc2c1O` (stereo not given), the Potency is 1.58 µM (active).
The entry for `C=CCOC(=O)C1=C[C@@H](c2ccc3c(c2)OCO3)C[C@@H](OCCCCO)O1` is “inactive”; for `O=C(c1cnc(N2CCN(c3ccccn3)CC2)c2ccccc12)N1CCN(c2cccc(Cl)c2)CC1` it is 6.31 µM (active).
`O=C(CSc1n[nH]c(-c2ccccn2)n1)Nc1cccc(Cl)c1`: the Potency is 3.55 µM (active).
The figure for `CCn1c2ccccc2c2cc(/C=C(/C#N)C(N)=S)ccc21` is 0.447 µM (active); for `Cc1cc(C)nc(/N=C(\N)Nc2ccc(C(C)C)cc2)n1` it is 2.24 µM (active); for `COc1ccc(-c2nnc(NC(=O)c3ccc(S(=O)(=O)N4COCC4(C)C)cc3)o2)cc1` it is 2.51 µM (active).
The value for `O=C(CCCN1C(=O)/C(=C/c2ccccc2Cl)SC1=S)NNC(=O)c1ccc(Cl)cc1` was 3.55 µM (active).
The value for `Cc1ccc(C(NC(=O)C2CCN(Cc3ccc(Cl)c(Cl)c3)CC2)c2ccccn2)cc1` (stereo not given) was 28.2 µM (active); that for `Cc1occc1C(=O)N/N=C/c1c(O)ccc2ccccc12` was 1.78 µM (active); that for `CCOc1ccccc1N1CCN(c2ncnc3scc(-c4ccc(OC)cc4)c23)CC1` was 28.2 µM (active).
In the case of `Cn1nnnc1Sc1ncnc2scc(-c3ccc[nH]3)c12`, the Potency is 28.2 µM (active).
The figure for `OCCN1CCN(C(=S)c2ccc(-c3ccccc3)cc2)CC1` is 1.78 µM (active); for `O=C(N/N=C/c1cc([N+](=O)[O-])ccc1O)c1c[nH]c2ccccc12` it is 17.8 µM (active); for `Cc1cc(C)nc(NNS(=O)(=O)c2ccc(F)c(Cl)c2)n1` it is “inactive”.
The value for `CCN(CC)CCn1c2ccccc2c2cnc(N)c(C#N)c21` was 1.58 µM (active).
The value for `CCOC(=O)c1ccc(N=c2sc(C(=O)OC)cc(=O)n2-c2ccc(C(=O)OCC)cc2)cc1` was 3.98 µM (active); that for `COc1ccc(C(=O)C=CNNC(=O)c2ccc(Cl)cc2)cc1` was 14.1 µM (active).
For `Cc1[nH]c2ccccc2c1SCc1nnc(SCc2ccc(Cl)cc2)n1C`, the Potency was 31.6 µM (active).
The figure for `Brc1cnc2nc(SCc3nc4ccccc4[nH]3)[nH]c2c1` is 2.82 µM (active); for `CCOC(=O)c1c(CSc2nc(C)cc(C)c2C#N)n(C)c2cc(Br)c(OC(C)=O)cc12` it is “inactive”.
In the case of `CC(C)CC(N)c1csc(Nc2ccc(C(=O)N(C)Cc3ccccc3)cn2)n1` (stereo not given), the Potency was 12.6 µM (active).
The figure for `CN(C)CCNc1ncnc2c1sc1nc(N3CCOCC3)c3c(c12)CC(C)(C)SC3` is 15.8 µM (active); for `CC1CC2(C)Oc3ccccc3CC2C(C)C1CNCCCN(C)C` (stereo not given) it is 14.1 µM (active); for `O=C(CN1C(=O)c2ccccc2S1(=O)=O)Nc1ncc(Cl)cc1Cl` it is 2.82 µM (active).
Regarding `O=C(COc1nsnc1N1CCOCC1)N/N=C/c1ccccc1O`, the Potency was 14.1 µM (active).
For the compound `CCn1c2ccccc2c2cc(/C=N/NC(=O)c3ccc(O)cc3)ccc21`, the Potency was 2.24 µM (active).
The value for `CC(C)CCNC(=O)COc1cccc2c1OC(C)(C)C2` was “inactive”; that for `CN(C)CCC(c1ccc(Br)cc1)c1ccccn1` (stereo not given) was “inactive”; that for `Cc1cccc(/C=N/NC(=O)c2c(-c3ccccc3)noc2C)c1O` was 1.26 µM (active).
The value for `NC(Cc1ccc(Cl)cc1)c1csc(NC(=O)Nc2ccccc2-c2ccccc2)n1` (stereo not given) was 3.16 µM (active).

Values taken from PubChem BioAssay AID1745848 (National Center for Advancing Translational Sciences (NCATS), 2022).
